Molecules are shown by their SMILES. About 83,000 compounds went through this panel and 20% of them were active in at least one assay; those are over-represented in the sample as a whole.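 Growth was measured after 48 h exposure to one concentration of compound in 96-well plates. Values under 10 count as active.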 A number with no mark means an inactive call. Activity calls are given as the source filed them.

The experiment concerns NCI-H226 lung. Nature of the experiment: NCI-60 one-dose screen, 48 h (100 = growth as untreated, 0 = no growth, -100 = all killed). As to conditions: 10 µM unless noted. As to the method:
Growth inhibition of the NCI-H226 human Non-Small Cell Lung tumor cell line is measured as a screen for anti-cancer activity. Cells are grown in 96 well plates and exposed to the test compound for 48 hours. Compounds are tested at a single concentration, which is 10^-5 M for most compounds. The reported endpoint is percent growth (GI% or GIPRCNT), where numbers from 0 - 100% represent growth inhibition, and numbers from -100% - 0 represent cell death. For example, a value of 40 represents 60% growth inhibition. A value of 0 means no net growth occurred over the course of the experiment. A value of -40 indicates 40% of cells at the beginning of the experiment died by the end of the experiment. A value of -100 means all cells are dead at the end of the experiment.
NCI-60 Human Tumor Cell Lines Screen was performed using the standard one-dose NCI protocol, which is described in more detail at https://dtp.cancer.gov/discovery_development/nci-60/default.htm.
Compounds with GIPRCNT values below 10 were considered active. Activity score was based on GIPRCNT using the following formula: […]
Score is 0 for GIPRCNT values of 100 or above, 50 for GIPRCNT values of 0, and 100 for GIPRCNT values of -100.
In the case of `COc1ccc(-c2nc(SCCC(C)C)nc(N/N=C\c3cccc(Cl)c3)c2C#N)cc1`, the growth is 90%. For `CCN1C(=O)N(CC)C2C1NN=c1s/c(=C\c3cccs3)c(=O)n12` (stereo not given) the value was 79%; for `Cc1cc[c-]cc1.Fc1c[c-]c(-c2ccccn2)c(F)c1.[Pt+2].c1ccc(P(C[PH+](c2ccccc2)c2ccccc2)c2ccccc2)cc1`, -2.11% (active). Consider `S=C(Cc1ccc2c(c1)CCCC2)N1CCOCC1`, for which the growth is 110%. In the case of `COc1cc(-c2nc(N3CCN(C)CC3)c3ccccc3n2)cc(OC)c1OC`, the growth is 66.2%. For `COc1cccc(/C=C/C(=O)c2c(C)nc3ccccc3c2/C=C/c2ccc(C)cc2)c1OC` the value was 62.8%; for `N/C(=N\c1nc2ccccc2s1)NC(=O)Nc1cccc(Cl)c1`, 55.3%; for `O=[N+]([O-])c1ccc(C2CC(c3ccccc3)=Nc3ccccc3S2)cc1` (stereo not given), 118%. With `CCc1ccccc1-n1c(-c2ccc(Cl)cc2)cc(-c2ccc(Cl)cc2)c(C#N)c1=O`, the growth is 97.4%.

For `O=c1c2cc(F)ccc2sc2c(NCCN3CCCCC3)nc3ccccc3c12`, the growth was 77%. Consider `CCCCCCCCCCCCCCCCCC1=NCCN1CCOC1=C(Cl)C(=O)c2ccccc2C1=O`, for which the growth was 100%. As for `COc1ccc2c(c1)C(=O)/C(=C/c1ccc(OCC(=O)Nc3nccs3)cc1)O2`, the growth was 94.1%. As to `COC(=O)CCC1=C(C)C2=NC1=CC1=NC(=CC3=NC(=Cc4[nH]c(/c(=C(/C)O)c4C)=C2)C(C(C)=O)=C3C)C(C)=C1CCC(=O)OC`, the growth was 83.9%. Regarding `Cc1c(C)c2c(c(C)c1OCC(=O)O)CC[C@@](C)(CCC[C@@H](C)CCC[C@@H](C)CCCC(C)C)O2`, the growth was 2.79% [50 µM] (active). Consider `N#C/C(=C\c1ccc(Br)cc1)n1nnc2cc(F)c(F)cc21`, for which the growth was 37.3%. On to `CCCCN(CCCC)CC(C)(C)C(O)c1ccc(OC)c2ccccc12` (stereo not given), for which the growth is 51.7%. The value for `COC(=O)/C=C1\S/C(=N\NS(=O)(=O)c2ccc(C)cc2)N(c2ccccc2)C1=O` was 97.8%.

As to `COc1cccc(-c2nn(-c3ccccc3)cc2-c2ccnc(NCCCNC(=O)c3ccccc3)c2)c1`, the growth was 61.4%.

For the molecule `CC1O[C@@H](OC2[C@H](OC(=O)/C=C/c3ccc(O)c(O)c3)C(COC3O[C@H](C)C(O)C(O)[C@@H]3O)O[C@@H](OCCc3ccc(O)c(O)c3)[C@H]2O)[C@@H](O)C(O)[C@H]1O` (stereo not given in full), the growth is 112%.

For `O=C(Nc1cccc2c(O)c(N=Nc3ccc(S(=O)(=O)Nc4nccs4)cc3)cc(N=Nc3ccc(S(=O)(=O)Nc4nccs4)cc3)c12)C(Cl)Cl`, the growth is 98.8%. For `O=C(Nc1ccc(Nc2ccncc2)cc1)c1ccc(C(=O)Nc2ccc(Nc3ccncc3)cc2)cc1` the value was 68.8%; for `CC(C)(C)n1cc(-c2ccnc(NCCCNS(=O)(=O)c3ccccc3)c2)c(-c2ccccc2)n1`, 82.5%. `C[C@H]1[C@H]2[C@H]3CC[C@@H]4[C@@]5(C)C/C(=C/c6ccco6)C(=O)C(C)(C)[C@@H]5CC[C@@]4(C)[C@]3(C)CC[C@]23CO[C@]1(C)[C@@H](C(=O)/C=C\c1ccco1)C3`: the growth is 99.6%. The value for `N=C(N)c1ccc(-c2ccc(-c3cncc4ccccc34)s2)s1` was -50.6% (active). Consider `COc1cc2ncn3c(=O)c4c5c(sc4nc3c2cc1OC)CCCC5`, for which the growth was 93.8%. `COc1cc(/C=C/C(=O)c2c(C)nc3ccccc3c2C)ccc1OCCCN1CCN(C(=O)c2ccco2)CC1`: the growth was 63.2%. Take `Cc1cc(C)c(-c2c(C)cc(C)cc2CBr)c(CBr)c1`: the growth was 100%. For `Fc1ccc(CNc2c3ccccc3nc3ccccc23)cc1F` the value was 47.6%; for `O=C(CCc1nnc(CN(c2ccccc2)c2ccccc2)o1)c1nc2ccccc2[nH]1`, 107%.

Take `CNC(=O)NCC1OC(n2cnc3c(NC(=O)Nc4ccccc4)ncnc32)C(O[Si](C)(C)C(C)(C)C)C1CC(=O)N(C)OC` (stereo not given): the growth is 40.6%. For `CCC1(C2CCCC2)NC(=O)NC1=O` (stereo not given), the growth was 101%. Regarding `O=C(COc1ccc(/C=C2\Oc3ccccc3C2=O)cc1)Nc1nc2ccccc2s1`, the growth was 98.4%. As for `CC(=O)C(C)Cc1cc2c(cc1C)C(C)(C)CCC2(C)C` (stereo not given), the growth is 99.5%.

For the molecule `Cc1ccc(/C=C/c2c(C(=O)/C=C/c3ccc(Cl)cc3)c(C)nc3ccccc23)cc1`, the growth is -30.4% (active). The value for `COc1ccc(C2=Nc3c(N)ncnc3NC(c3ccc4c(c3)OCO4)C2)cc1` (stereo not given) was 85.5%; that for `CN(C)CC1=NC2SC=C(c3ccccc3)C2C(=O)N1CC#N` (stereo not given) was 85.5%. In the case of `COc1cccc(-c2nn(-c3ccccc3)cc2-c2ccnc(NCCCNC(=O)c3ccc(F)cc3)c2)c1`, the growth is 60.1%. Regarding `COc1cc(/C=C/C(=O)c2c(C)nc3ccccc3c2/C=C/c2ccc(C)cc2)cc(OC)c1OC`, the growth was 28.9%. Regarding `COc1ccc(-c2nc(SC(C)C)nc(NNC(N)=S)c2C#N)cc1`, the growth was 86.4%. Consider `COc1ccc(S(=O)(=O)NCCNc2nccc(-c3c(-c4cccc(F)c4)nc4sccn34)n2)cc1`, for which the growth is 28.1%.

(Values after PubChem BioAssay (NCI).)
